Records with an inconclusive call do not appear. The source made the active and inactive calls. Unless noted, the rule behind the calls is not given here.
Assays:
[1] = qHTS profiling of the MIPE4 collection as inhibitors of Plasmodium falciparum (3D7) proliferation (AID 743344);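 note: scaled between DMSO vehicle wells and 0.29 µM artemisinin as full inhibition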; conditions: P. falciparum 3D7 in erythrocytes, SYBR Green DNA fluorescence, 72 h; at 28.5 µM unless noted
How it was run: (§1)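 Erythrocytes infected with P. falciparum (0.3% parasitemia, 2.5% hematocrit) incubated with compounds 72 h at 37 C, 5% CO2. Lysis with saponin/Triton buffer containing SYBR Green I, overnight at room temperature in the dark; DNA fluorescence (485/535 nm) normalised to 0.29 uM artemisinin and DMSO.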

[2] = qHTS profiling of the MIPE4 collection as inhibitors of Plasmodium falciparum (DD2) proliferation (AID 743345); conditions: P. falciparum Dd2 in erythrocytes, SYBR Green DNA, 72 h; at 28.5 µM unless noted
How it was run: as §1

[3] = qHTS profiling of the MIPE4 collection as inhibitors of Plasmodium falciparum (DD2) proliferation (Rep 2) (AID 743346); conditions: P. falciparum Dd2 in erythrocytes, SYBR Green DNA, 72 h; at 28.5 µM unless noted
How it was run: as §1

[4] = qHTS profiling of the MIPE4 collection as inhibitors of Plasmodium falciparum (HB3) proliferation (AID 743347);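 note: plate controls were DMSO vehicle wells for no effect and artemisinin wells for full effect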; conditions: P. falciparum HB3 in erythrocytes, SYBR Green DNA, 72 h; at 28.5 µM unless noted
How it was run: as §1

[5] = High-throughput drug toxicity screening in the BPDCN cell line Gen2.2 (AID 1224824); conditions: Gen2.2 BPDCN cells; at 45.8 µM (top of the series) unless noted;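 note: cells exposed to compounds for 48 h before reading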
How it was run: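 Gen2.2 cells (500/well) in phenol red-free RPMI with 10% FBS were exposed to compounds for 48 h at 37 °C, 5% CO2. Viability was read by CellTiter-Glo luminescence and normalized to DMSO (100%) and 9.2 uM bortezomib (0%).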

[6] = High-throughput drug toxicity screening in the BPDCN cell line Cal-1 (AID 1224825); conditions: Cal-1 BPDCN cell viability, qHTS; at 45.8 µM (top of the series) unless noted
How it was run: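 Cal-1 cells, 500 per well in phenol-red-free RPMI with 10% FBS, exposed to compounds for 48 hours at 37C, 5% CO2. Viability read by CellTiter-Glo luminescence; percent activity normalized to DMSO (100%) and 9.2 uM bortezomib final (0%).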

[7] = qHTS assay for measurement of the activity of small molecule inhibitors on Zika virus induced Caspase-3 activity in human iPSC derived neural progenitor cells (hNPCs) (AID 1224857; active = well fitted curve in the direction sought with a large enough effect; an effect the other way counts as inactive or inconclusive; note: % of control where 0% means no effect; nearly all actives have a fitted effect of over 65% in size)
How it was run: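 Caspase-3/7 induction by a 6-hour ZIKV infection was quantified with a luminescent Caspase-Glo 3/7 reagent incubated 30 minutes at room temperature. Compounds were preincubated with hNPCs for 1 hour; inhibition was calculated against uninfected and infected control wells.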

[8] = qHTS assay for measurement of the activity of small molecule inhibitors on Zika virus induced Caspase-3 activity in human astrocytoma cells (AID 1224859; active = well fitted curve in the direction sought with a large enough effect; an effect the other way counts as inactive or inconclusive;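 note: plate controls were ZIKV-infected untreated cells for no effect and uninfected cells for full effect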)
How it was run: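 In SNB-19 cells plated at 250 cells/well and grown 16-20 h, compounds were applied 1 h before ZIKV (2 FFU/cell). Six hours later caspase-3/7 luminescence was recorded.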

[9] = qHTS Screen of the MIPE 4.0 Collection Against Ewings Sarcoma (RDES) (AID 1259252; active = well fitted curve in the direction sought with a large enough effect; an effect the other way counts as inactive or inconclusive; note: nearly all actives have a fitted effect of over 35% in size; note: potency is the fitted concentration of half-maximal effect)
How it was run: (§2)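 Dose series incubated 48 h with cells in RPMI plus 5% FBS, glutamine and penicillin/streptomycin; cell viability then quantified via CellTiter-Glo.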

[10] = qHTS Screen of the MIPE 4.0 Collection Against Ewings Sarcoma (EW8) (AID 1259255; active = well fitted curve in the direction sought with a large enough effect; an effect the other way counts as inactive or inconclusive; note: nearly all actives have a fitted effect of over 35% in size; note: potency is the fitted concentration of half-maximal effect;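 for viability: 100% = DMSO-treated cells and 0% = medium-only wells without cells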)
How it was run: as §2

[11] = qHTS Screen of the MIPE 4.0 Collection Against Ewings Sarcoma (TC32) (AID 1259256; active = well fitted curve in the direction sought with a large enough effect; an effect the other way counts as inactive or inconclusive; note: nearly all actives have a fitted effect of over 45% in size; note: potency is the fitted concentration of half-maximal effect)
How it was run: as §2

[12] = qHTS profiling for inhibitors of Plasmodium falciparum (HB3) proliferation (AID 743324; active = well fitted curve in the direction sought with a large enough effect; an effect the other way counts as inactive or inconclusive;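 note: 100% = DMSO vehicle wells and 0% = artemisinin-treated control wells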); conditions: Plasmodium falciparum HB3 blood-stage proliferation; at 28.7 µM (top of the series) unless noted
How it was run: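 P. falciparum HB3 grown in erythrocytes (0.3% parasitemia, 2.5% hematocrit final) with compound for 72 h at 37 C, 5% CO2. Parasite DNA detected by SYBR Green after saponin/triton lysis overnight; normalized to 0.29 uM artemisinin and DMSO.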

| SMILES | parasite growth, % of DMSO control [1] [%] | parasite growth remaining, % of DMSO control (lower = more inhibition) [2] [%] | parasite growth, % of control (lower = inhibition) [3] [%] | growth, % of control [4] [%] | cell viability, % of control (lower = more cytotoxic) [5] [%] | viability (% of control) [6] [%] | Potency [7] | Potency [8] | Potency [9] | Potency [10] | Potency [11] | remaining proliferation (% of control), lower = more inhibition [12] [%] |
| --- | --- | --- | --- | --- | --- | --- | --- | --- | --- | --- | --- | --- |
| O=C(c1ccc(F)c(F)c1Nc1ccc(I)cc1F)N1CC(O)([C@H]2CCCCN2)C1 | 11 | 11.1 | 20.2 | 4.74 | 3.78 | 2.16 | inactive | inactive | 26.4 µM (active) | 23.5 µM (active) | 20.9 µM (active) | – |
| Cc1csc(-c2nnc(Nc3ccc(Oc4ncccc4-c4ccnc(N)n4)cc3)c3ccccc23)c1 | 38.3 | 81.1 | 47.8 | 26.8 | 24.7 | 13.3 | inactive | inactive | 0.0296 µM (active) | 0.0059 µM (active) | – | 51.2 |
| CN(C)c1nc(Cc2ccc(NC(=O)c3ccc(C(F)(F)F)cc3)cc2)nc(N(C)C)c1CC(=O)O | 88.9 | 90.9 | 75.7 | 95.1 | 204 | 132 | inactive | inactive | inactive | inactive | inactive | – |
| C[C@]12CC[C@@H]3c4ccc(O)cc4CC[C@H]3[C@H]1[C@@H](O)[C@@H](O)[C@H]2O | 5.15 | 9.25 | 7.28 | 2.52 | 218 | 44.4 | inactive | inactive | 20.9 µM (active) | inactive | inactive | – |
| CCN1CCN(c2ccc(Nc3cc(N(C)C(=O)Nc4c(Cl)c(OC)cc(OC)c4Cl)ncn3)cc2)CC1 | 4.57 | 5.88 | 8.62 | 2.41 | 147 | 90.9 | inactive | inactive | inactive | inactive | inactive | – |
| C[C@@H]1CC=CC=CC=CC=C[C@@H](O[C@@H]2O[C@H](C)[C@@H](O)[C@H](N)[C@H]2O)C[C@@H]2O[C@](O)(C[C@@H](O)C[C@@H]3O[C@@H]3C=CC(=O)O1)C[C@H](O)[C@@H]2C(=O)O | 46.3 | 67 | 59 | 52.6 | 186 | 110 | inactive | inactive | 7.43 µM (active) | 11.8 µM (active) | 14.8 µM (active) | – |
| Cc1cc(OCCCS(C)(=O)=O)cc(C)c1-c1cccc(COc2ccc3c(c2)OC[C@H]3CC(=O)O)c1 | 52.2 | 34.3 | 61.9 | 90.9 | 168 | 91.1 | inactive | inactive | inactive | 20.9 µM (active) | inactive | – |
| C[C@@H]1C[C@H]2[C@@H]3CCC4=CC(=O)C=C[C@]4(C)[C@@]3(F)[C@@H](O)C[C@]2(C)[C@@]1(O)C(=O)CO | 55.8 | 90.6 | 60.4 | 9.35 | 184 | 55.5 | inactive | inactive | inactive | inactive | inactive | – |
| CC(C)(F)C[C@H](N[C@@H](c1ccc(-c2ccc(S(C)(=O)=O)cc2)cc1)C(F)(F)F)C(=O)NC1(C#N)CC1 | 56.4 | 64.3 | 61 | 68.4 | 153 | 99.1 | inactive | inactive | 18.7 µM (active) | 16.6 µM (active) | 18.7 µM (active) | – |
| CC(=O)OCC(=O)[C@@]12OC(C)(C)O[C@H]1C[C@H]1[C@@H]3C[C@H](F)C4=CC(=O)C=C[C@]4(C)[C@@]3(F)[C@@H](O)C[C@@]12C | 51.9 | 82.3 | 35.9 | 61.2 | 76.3 | 56.5 | inactive | inactive | inactive | inactive | inactive | – |
| COc1cc2nccc(Oc3ccc(NC(=O)Nc4ccc(F)cc4F)c(F)c3)c2cc1OC | 17.2 | 36.3 | 46.4 | 9.7 | 205 | 86.2 | inactive | inactive | 14.8 µM (active) | 16.6 µM (active) | 6.62 µM (active) | – |
| CNC1CCC(N(Cc2cccc(-c3ccncc3)c2)C(=O)c2sc3ccccc3c2Cl)CC1 (stereo not drawn) | 4.86 | 7.31 | 9.91 | 6.96 | 3.76 | 1.63 | inactive | inactive | 26.4 µM (active) | 23.5 µM (active) | 20.9 µM (active) | – |
| Clc1ccc(C2(c3ccc(-c4cn[nH]c4)cc3)CCNCC2)cc1 | 4.5 | 9.74 | 12.8 | 4.19 | 16.8 | 10.8 | inactive | inactive | 14.8 µM (active) | 23.5 µM (active) | 20.9 µM (active) | – |
